Measurements: PubChem BioAssay AID1159580 (chemical genetic matrix, 2015)
Out of some 5,500 compounds screened, about 2,000 (36%) were called active. Inconclusive results (about 18%) are left out. Cut-off read from the data, not from the text of the source: active = normalized growth mostly below about 0.91 (no sharp cut-off); inconclusive = no clear call, values can overlap the other calls; inactive = mostly above about 0.92. The list shows a part of the results.

Test: chemical genetic growth profiling, strain panel (AID 1159580);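 note: tested at 20 µM; growth read once vehicle control cultures reached saturation at 30 °C; 1 = growth at the plate median or of vehicle wells; lower values mean less growth of the strain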
Settings: S. cerevisiae deletion strains, growth OD

Measured: normalized growth

COc1ccc2c(c1)c(CC(=O)O)c(C)n2Cc1ccc(F)cc1
inactive: locus YAL040C, strain CLN3, hits give low values 0.985 | locus YCL061C, strain MRC1 (second series), hits give low values 1.01 | locus YDR363W, strain ESC2, hits give low values 1 | locus YER002W, strain NOP16, hits give low values 0.999 | locus YGR078C, strain PAC10, hits give low values 1.01 | locus YMR307W, strain GAS1, hits give low values 0.99 | locus YNL128W, strain TEP1, hits give low values 0.993 | locus YNL175C, strain NOP13, hits give low values 1 | locus YNL197C, strain WHI3, hits give low values 0.991 | locus YNL224C, strain SQS1, hits give low values 0.985 | locus YNL322C, strain KRE1, hits give low values 1.01 | locus YOR083W, strain WHI5 (second series), hits give low values 1.02 | locus YPL055C, strain LGE1, hits give low values 1.01 | locus YPL241C, strain CIN2, hits give low values 1.01
